The results in this text go back to PubChem BioAssay (NCATS).

Results filed as inconclusive are left out. Active and inactive are the calls of the source. Unless noted, calls follow the shape of the full dose curve.

The nature of assay [1]: qHTS for Inhibitors of the Functional Ribonucleoprotein Complex (vRNP) of Lassa (LASV) Arenavirus: LASV Primary Screen - GLuc reporter signal (AID 1347082; calls by dose curve; tested in HEK293 reporter line; also: series mostly up to about 57 µM; nearly all actives have a fitted effect of over 60% in size). In general terms: qHTS replaces the single test concentration by a dilution series.
Assay [2] can be described thus: qHTS for Inhibitors of the Functional Ribonucleoprotein Complex (vRNP) of Lassa (LASV) Arenavirus: Viability assay - alamar blue signal for LASV Primary Screen (AID 1347083; calls by dose curve; tested in HEK293 reporter line; also: nearly all actives have a fitted effect of over 80% in size; also: potency is read from the fitted curve at half-maximal effect).
Assay [3] in a line: qHTS for Inhibitors of the Functional Ribonucleoprotein Complex (vRNP) of Lymphocytic Choriomeningitis Arenaviruses (LCMV): Viability assay - alamar blue signal for LCMV Primary Screen (AID 1347085; calls by dose curve; tested in HEK293 reporter line; also: series mostly up to about 57 µM; nearly all actives have a fitted effect of over 80% in size).
In assay [4] the target is Nucleoprotein (Lymphocytic choriomeningitis virus (strain Armstrong)) (UniProt P09992). The assay is described as follows: qHTS for Inhibitors of the Functional Ribonucleoprotein Complex (vRNP) of Lymphocytic Choriomeningitis Arenaviruses (LCMV): LCMV Primary Screen - GLuc reporter signal (AID 1347086). Also: series mostly up to about 57 µM; nearly all actives have a fitted effect of over 70% in size.
Sequence of Nucleoprotein (Lymphocytic choriomeningitis virus (strain Armstrong)) (P09992 whole entry, looked up): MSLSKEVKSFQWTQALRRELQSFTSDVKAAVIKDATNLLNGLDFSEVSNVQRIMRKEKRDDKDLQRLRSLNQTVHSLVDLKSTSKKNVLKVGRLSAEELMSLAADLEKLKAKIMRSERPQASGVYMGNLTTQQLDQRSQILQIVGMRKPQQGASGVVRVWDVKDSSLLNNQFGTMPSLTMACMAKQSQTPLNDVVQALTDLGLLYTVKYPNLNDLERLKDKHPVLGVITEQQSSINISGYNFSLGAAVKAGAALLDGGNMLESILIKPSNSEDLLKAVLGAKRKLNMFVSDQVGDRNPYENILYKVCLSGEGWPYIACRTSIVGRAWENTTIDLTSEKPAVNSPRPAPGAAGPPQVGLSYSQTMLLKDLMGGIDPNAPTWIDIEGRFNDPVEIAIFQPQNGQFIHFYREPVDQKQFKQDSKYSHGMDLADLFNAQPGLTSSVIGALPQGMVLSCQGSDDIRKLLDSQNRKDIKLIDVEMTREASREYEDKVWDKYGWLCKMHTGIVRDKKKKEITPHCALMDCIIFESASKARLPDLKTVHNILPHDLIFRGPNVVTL

With `Nc1ccc(S(N)(=O)=O)cc1`, the Potency result in assay [1], in assay [2], in assay [3] and in assay [4] was “inactive” each time.
For the compound `CC(N=C(NC#N)Nc1ccncc1)C(C)(C)C` (centres undefined), the Potency result in assay [1], in assay [2], in assay [3] and in assay [4] was “inactive” throughout.
For the compound `NC(=O)c1ccc([N+](=O)[O-])cc1Cl`, the Potency result in assay [1], in assay [2], in assay [3] and in assay [4] was “inactive” throughout.
With `Cc1ncc([N+](=O)[O-])n1CC(C)O` (centres undefined), the Potency result in assay [1], in assay [2] and in assay [3] was “inactive” in each case.
With `CC(C)OC(=O)OCOP(=O)(CO[C@H](C)Cn1cnc2c(N)ncnc21)OCOC(=O)OC(C)C`, the Potency result in assay [1], in assay [2], in assay [3] and in assay [4] was “inactive” in each case.
On to `CC(C)[N+](C)(C)CC(O)COc1cccc2ccccc12` (centres undefined), for which the Potency entry in assay [1], in assay [2], in assay [3] and in assay [4] was “inactive” in each case.
Take `S=c1nc[nH]c2nc[nH]c12`: in assay [1], the Potency result was “inactive”. Moreover, the Potency in assay [2] is 6.11 µM (active).
On to `CS(=O)(=O)c1ccc([C@@H](O)[C@@H](CO)NC(=O)C(Cl)Cl)cc1`, for which the Potency entry in assay [1], in assay [2], in assay [3] and in assay [4] was “inactive” each time.
With `CCCc1c2oc(C(=O)O)cc(=O)c2cc2c(=O)cc(C(=O)O)n(CC)c12`, the Potency entry in assay [1], in assay [2], in assay [3] and in assay [4] was “inactive” throughout.
With `O=c1cc[nH]c(=S)[nH]1`, the Potency result in assay [1], in assay [2], in assay [3] and in assay [4] was “inactive” in each case.
In the case of `CC1CC(OC(=O)c2ccccc2O)CC(C)(C)C1` (centres undefined), the Potency entry in assay [1], in assay [2], in assay [3] and in assay [4] was “inactive” throughout.
Consider `Cc1cc(CCCOc2c(C)cc(-c3noc(C(F)(F)F)n3)cc2C)on1`, for which the Potency entry in assay [1], in assay [2], in assay [3] and in assay [4] was “inactive” in each case.
As to `O=C(O)c1c(O)c(-c2ccccc2)nc2ccccc12`, the Potency entry in assay [1], in assay [2], in assay [3] and in assay [4] was “inactive” in each case.
With `Nc1nc2[nH]cc(CCc3ccc(C(=O)N[C@@H](CCC(=O)O)C(=O)O)cc3)c2c(=O)[nH]1`, the Potency entry in assay [1] and in assay [2] was “inactive” each time.
Turning to `O=C(O)c1ccc[n+]([O-])c1`, the Potency entry in assay [1], in assay [2], in assay [3] and in assay [4] was “inactive” each time.
Turning to `CC(=O)NC[C@H]1CN(c2ccc(N3CCOCC3)c(F)c2)C(=O)O1`, the Potency result in assay [1], in assay [2] and in assay [3] was “inactive” each time.
As to `Nc1ccc(S(=O)(=O)Nc2ccccn2)cc1`, the Potency result in assay [1], in assay [2], in assay [3] and in assay [4] was “inactive” in each case.
`CC1(C)O[C@@H]2C[C@H]3[C@@H]4CCC5=CC(=O)C=C[C@]5(C)[C@@]4(F)[C@@H](O)C[C@]3(C)[C@]2(C(=O)CO)O1`: the Potency result in assay [1], in assay [2], in assay [3] and in assay [4] was “inactive” in each case.
In the case of `Cc1onc(-c2ccccc2)c1C(=O)N[C@@H]1C(=O)N2[C@@H](C(=O)O)C(C)(C)S[C@@H]12`, the Potency entry in assay [1] and in assay [2] was “inactive” in each case.
With `COC(=O)c1ccccc1C(=O)c1ccc(OCCN2CCCCC2)cc1`, the Potency result in assay [1], in assay [2], in assay [3] and in assay [4] was “inactive” in each case.
With `NC(=O)c1cnccn1`, the Potency entry in assay [1], in assay [2] and in assay [3] was “inactive” throughout.
For the compound `O=C1c2ccccc2C(=O)C1C(=O)C(c1ccccc1)c1ccccc1`, the Potency result in assay [1], in assay [2], in assay [3] and in assay [4] was “inactive” each time.
Turning to `CC(C)(C)C1CCC(CC2=C(O)c3ccccc3C(=O)C2=O)CC1` (centres undefined), the Potency entry in assay [1], in assay [2] and in assay [3] was “inactive” each time.
As to `Nc1nc2ccc(OC(F)(F)F)cc2s1`, the Potency result in assay [1] was “inactive”.
As for `O=C1O[C@H](CO)[C@@H](O)[C@H](O)[C@H]1O`, the Potency result in assay [1], in assay [2], in assay [3] and in assay [4] was “inactive” in each case.
Regarding `C=CCN1C[C@H](C(=O)N(CCCN(C)C)C(=O)NCC)C[C@@H]2c3cccc4[nH]cc(c34)C[C@H]21`, the Potency entry in assay [1], in assay [2], in assay [3] and in assay [4] was “inactive” throughout.
For `COc1cc(C(=O)N2CCCCCCC2)cc(OC)c1OC`, the Potency entry in assay [1], in assay [2], in assay [3] and in assay [4] was “inactive” each time.
As for `C[C@]12CCC(=O)C=C1CC[C@@H]1[C@@H]2[C@@H](O)C[C@@]2(C)[C@H]1CC[C@]2(O)C(=O)COC(=O)CCC(=O)O`, the Potency result in assay [1], in assay [2], in assay [3] and in assay [4] was “inactive” each time.
As for `COCCCOc1ccnc(CS(=O)c2nc3ccccc3[nH]2)c1C` (centres undefined), the Potency entry in assay [1] and in assay [2] was “inactive” throughout.
As for `CC(C)(S)[C@@H](N)C(=O)O`, the Potency entry in assay [1], in assay [2] and in assay [3] was “inactive” in each case.
As for `Nc1nc(Cl)nc2c1ncn2[C@@H]1O[C@H](CO)[C@@H](O)[C@@H]1F`, the Potency result in assay [1] is “inactive”.
Turning to `C[N+](C)(C)CC(O)CC(=O)[O-]` (centres undefined), the Potency entry in assay [1], in assay [2], in assay [3] and in assay [4] was “inactive” in each case.
On to `CC(C(=O)O)c1ccc2c(c1)CC(=O)c1ccccc1S2` (centres undefined), for which the Potency entry in assay [1] and in assay [2] was “inactive” each time.
As to `O=C(O)c1ccccc1-c1ccc(C(F)(F)F)cc1`, the Potency entry in assay [1] and in assay [2] was “inactive” throughout.
In the case of `O=S(=O)(O)c1cc(I)c(O)c2ncccc12`, the Potency entry in assay [1], in assay [2], in assay [3] and in assay [4] was “inactive” in each case.
As for `COc1ccc(C(=O)CC(=O)c2ccc(C(C)(C)C)cc2)cc1`, the Potency entry in assay [1], in assay [2], in assay [3] and in assay [4] was “inactive” in each case.
For `COc1cc(/C=C/C(=O)O[C@H]2CC[C@]34C[C@]35CC[C@]3(C)[C@@H]([C@H](C)CCC=C(C)C)CC[C@@]3(C)[C@@H]5CC[C@H]4C2(C)C)ccc1O`, the Potency entry in assay [1], in assay [2], in assay [3] and in assay [4] was “inactive” in each case.
For the compound `CCCCCN(CCCOC)C(=O)C(CCC(=O)O)NC(=O)c1ccc(Cl)c(Cl)c1` (centres undefined), the Potency entry in assay [1], in assay [2], in assay [3] and in assay [4] was “inactive” each time.
Take `O=C(O)Cn1cnnn1`: the Potency result in assay [1], in assay [2], in assay [3] and in assay [4] was “inactive” each time.
In the case of `O=C(O)/C=C(\CC(=O)O)C(=O)O`, the Potency entry in assay [1], in assay [2], in assay [3] and in assay [4] was “inactive” each time.
As for `Cc1nc2ccccn2c(=O)c1CCN1CCC(C(=O)c2ccc(F)cc2)CC1`, the Potency result in assay [1], in assay [2], in assay [3] and in assay [4] was “inactive” each time.
Turning to `CC(C)NCC(O)c1ccc(NS(C)(=O)=O)cc1` (centres undefined), the Potency entry in assay [1], in assay [2], in assay [3] and in assay [4] was “inactive” throughout.
Take `Cc1cc(CC(=O)O)c(C)n1-c1ccc(Cl)cc1`: the Potency entry in assay [1], in assay [2], in assay [3] and in assay [4] was “inactive” in each case.
